According to PubChem BioAssay (NCI):
The panel holds about 83,000 compounds, 20% with a hit somewhere; the sample as a whole holds those more often.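 Testing used 96-well plates and a 48-hour single-concentration exposure. Example: -40 means 40% of the starting cells died.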 The source made the active and inactive calls. How the source made its calls: active means growth percent below 10; inactive means the rest.

What was measured:
Test in all cases: NCI-60 one-dose screen, 48 h (100 = growth as untreated, 0 = no growth, -100 = all killed)
[1] = system: DU-145 prostate; details: 10 µM unless noted
[2] = system: MALME-3M melanoma; details: 10 µM unless noted
[3] = system: MDA-MB-231 breast; details: 10 µM unless noted
[4] = system: RXF 393 renal; details: 10 µM unless noted
[5] = system: SF-268 CNS; details: 10 µM unless noted
[6] = system: SF-295 CNS; details: 10 µM unless noted
[7] = system: SF-539 CNS; details: 10 µM unless noted
[8] = system: UACC-257 melanoma; details: 10 µM
[9] = system: M14 melanoma; details: 10 µM unless noted
[10] = system: HCT-15 colon; details: 10 µM unless noted
[11] = system: HT29 colon; details: 10 µM unless noted
[12] = system: SNB-75 CNS; details: 10 µM unless noted
[13] = system: SNB-19 CNS; details: 10 µM unless noted
[14] = system: U251 CNS; details: 10 µM unless noted
[15] = system: PC-3 prostate; details: 10 µM unless noted
[16] = system: SK-MEL-5 melanoma; details: 10 µM unless noted
[17] = system: UACC-62 melanoma; details: 10 µM unless noted
[18] = system: LOX IMVI melanoma; details: 10 µM unless noted
[19] = system: SK-MEL-28 melanoma; details: 10 µM unless noted
[20] = system: K-562 leukemia; details: 10 µM unless noted

Measured: growth

CS(=O)(=O)c1nccc(-c2c(-c3ccc(F)c(OCc4ccc(F)cc4)c3)nc3sccn23)n1
inactive: [2] 111% | [3] 79.9% | [4] 84.2% | [5] 96.1% | [6] 96.9% | [7] 90.1% | [9] 81.3% | [10] 70% | [11] 85.5% | [12] 106% | [13] 75.4% | [14] 100% | [16] 96.7% | [17] 81.1% | [18] 19.9% | [19] 61.6%
active: [1] -96.4% | [8] -56.9% | [15] -17.3%

C=CCn1c(SCC(=O)Nc2cccc(C(=O)/C=C/c3ccc(OC)c(OC)c3)c2)nc2ccccc2c1=O
inactive: [1] 95.2% | [2] 84.7% | [3] 89.7% | [4] 87.9% | [5] 89.1% | [6] 104% | [7] 90.3% | [8] 108% | [9] 114% | [10] 72.4% | [11] 95% | [12] 83.7% | [13] 77.2% | [14] 76.6% | [15] 79.7% | [16] 97.6% | [17] 74.9% | [18] 79.5% | [19] 102%

Cc1ccc(C2CC(c3ccc(Nc4nc(NCCO)nc(Nc5ccc(Cl)cc5)n4)cc3)=Nc3c(N)nc(N)nc3N2)cc1 (centres undefined)
inactive: [2] 95.6% | [6] 28.9% | [8] 113% | [12] 112% | [16] 67.5% | [17] 107% | [19] 110%
active: [1] -90.7% | [20] -53.5% | [3] -74.3% | [5] -46.7% | [7] -20.3% | [9] 2.15% | [10] -81.7% | [11] -90.8% | [13] -90.3% | [14] -96.8% | [15] -32.7% | [18] -93.9%

CS(=O)(=O)c1nccc(-c2c(-c3ccc(F)c(OCCc4ccccc4)c3)nc3sccn23)n1
inactive: [2] 119% | [3] 89.4% | [4] 99.1% | [5] 98.7% | [6] 97.2% | [7] 93% | [9] 83.2% | [10] 83.1% | [11] 91.3% | [12] 108% | [13] 81.7% | [14] 105% | [15] 41.7% | [16] 98% | [17] 83.9% | [18] 75.2% | [19] 57.3%
active: [1] -87.9% | [8] -16.4%

CC1(C)CC[C@]2(C(=O)N3CCCNCC3)CC[C@]3(C)C(=CC[C@@H]4[C@@]5(C)CCC(=O)C(C)(C)[C@@H]5CC[C@]43C)[C@H]2C1
inactive: [1] 108% | [20] 96.8% | [2] 110% | [3] 106% | [5] 102% | [6] 104% | [7] 97.2% | [8] 105% | [9] 110% | [10] 103% | [11] 102% | [12] 124% | [13] 98% | [14] 100% | [15] 88.2% | [16] 102% | [18] 97.2% | [19] 104%

COc1ccc([C@H]2[C@H](O)C(=O)N2c2cc(OC)c(OC)c(OC)c2)cc1Cl
active: [6] 5.44% | [7] -9.87% | [10] 9.77% | [11] 1.45% | [14] 1.42% | [16] -12.5%
inactive: [1] 18.3% | [2] 65.9% | [3] 26.9% | [4] 24.3% | [5] 44.7% | [8] 40.8% | [9] 10.3% | [12] 58.6% | [13] 29.2% | [15] 12.6% | [17] 31% | [18] 14.4% | [19] 63.6%

CS(=O)(=O)c1ccc2c(c1)c1c(n2S(=O)(=O)c2ccc(Cl)cc2)CCCC1
inactive: [1] 22.9% | [2] 54.5% | [3] 29.8% | [5] 63.3% | [6] 21% | [8] 60.6% | [9] 26.3% | [10] 24% | [13] 30.1% | [14] 25.6% | [15] 30.7% | [16] 26.7% | [17] 15.5% | [18] 36.5% | [19] 64.2%
active: [4] -0.699% | [7] 2.97% | [11] 5.37% | [12] -1.4%

C=CCn1c(SCC(=O)Nc2cccc(C(=O)/C=C/c3ccc(Cl)cc3)c2)nc2ccccc2c1=O
inactive: [1] 95.1% | [2] 95.6% | [3] 81.3% | [4] 87% | [5] 87.3% | [6] 94.7% | [7] 85.9% | [8] 102% | [9] 87.8% | [10] 81.5% | [11] 84.8% | [12] 72.2% | [13] 86.9% | [14] 90.7% | [15] 89% | [16] 99.1% | [18] 77.9% | [19] 93.3%

CS(=O)c1nccc(-c2c(-c3ccc(F)c(OCCc4ccccc4)c3)nc3sccn23)n1 (centres undefined)
active: [1] 4.08%
inactive: [2] 87.5% | [3] 84.7% | [4] 98.5% | [5] 101% | [6] 101% | [7] 95.9% | [8] 28.5% | [9] 76% | [10] 65.4% | [11] 59.9% | [12] 106% | [13] 86.6% | [14] 106% | [15] 64.6% | [16] 100% | [17] 93.8% | [18] 72.1% | [19] 87.8%

C=C1C(=O)O[C@@H]2C[C@@H](C)CCC(=O)[C@](C)(OC(C)=O)C[C@H](OC(=O)/C(C)=C\C)[C@@H]12
inactive: [1] 37.2% | [2] 85.5% | [3] 50.4% | [4] 51.3% | [5] 96.1% | [6] 97.5% | [7] 72.3% | [8] 73.4% | [9] 82.4% | [10] 60.9% | [11] 52.5% | [12] 80.6% | [13] 90.6% | [14] 88.8% | [15] 79.1% | [18] 54.8%

Cc1ccc(-c2cc(-c3cccc4ccccc34)n3c(n2)nc2ccccc23)cc1
inactive: [1] 69.4% | [20] 51.1% | [2] 32.2% | [3] 73.1% | [5] 66.4% | [6] 40.9% | [7] 49.4% | [8] 75.1% | [9] 61.5% | [10] 48% | [11] 73.4% | [12] 46.8% | [13] 53.5% | [14] 48.9% | [15] 60.3% | [16] 40.9% | [17] 43.5% | [18] 56.6% | [19] 77%

C/C(=C(/c1ccc(O)cc1)c1ccc(OCCN2CCCC2)cc1)c1ccc(Cl)cc1
inactive: [1] 65.1% | [3] 40.9% | [5] 60.9% | [6] 67.8% | [12] 62.5% | [13] 49.1% | [14] 20.3% | [15] 46.9% | [16] 54.3%
active: [2] -39.9% | [4] 3.89% | [7] 0.146% | [8] -77.6% | [9] -64.7% | [10] -19.1% | [11] -52.3% | [17] -17.7% | [18] -19.2% | [19] -70%

CCOC(=O)c1c(Nc2ccccc2)nn2c(-c3ccc(OC)c(OC)c3)ccnc12
inactive: [1] 74.2% | [20] 19.8% | [2] 76.2% | [3] 34.9% | [5] 68.1% | [6] 49% | [7] 60.2% | [8] 95.2% | [9] 53.6% | [10] 18.4% | [11] 62.3% | [13] 80.1% | [14] 60.6% | [15] 39.1% | [16] 32.4% | [17] 77.1% | [18] 37.6% | [19] 65.8%

CCCCCCNC(=O)Oc1ccc(/C(=C(/C)c2ccccc2)c2ccc(OCCN(C)C)cc2)cc1
active: [8] -55.9% | [9] -35.9% | [10] -32.3% | [11] -25.6%
inactive: [1] 83.2% | [2] 37.6% | [3] 52.2% | [4] 46.5% | [5] 69.1% | [6] 90% | [7] 46.9% | [12] 73.5% | [13] 64.4% | [14] 54.7% | [15] 70.6% | [16] 78.2% | [17] 52.8% | [18] 13.8% | [19] 55.1%

CS(=O)c1nccc(-c2c(-c3ccc(F)c(OCc4ccc(F)cc4)c3)nc3sccn23)n1 (centres undefined)
inactive: [2] 92.3% | [3] 67.8% | [4] 87.6% | [5] 100% | [6] 97.8% | [7] 88.4% | [9] 81.6% | [10] 59.4% | [11] 27.9% | [12] 94.4% | [13] 68.7% | [14] 96% | [16] 100% | [17] 85.6% | [18] 78.6% | [19] 41.1%
active: [1] -9.49% | [8] -24.6% | [15] -10.7%
